This is part of a sample that, as a whole, favours compounds with a hit. Of some 79,000 tested, about 15% had one in any assay. The source made the active and inactive calls. Cut-off read from the data, not from the text of the source: active = growth inhibition above about 70%; inactive = the rest.
Experiments:
[1] = NCI Yeast Anticancer Drug Screen. Data for the rad52 strain (AID 147);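 note: 0% = growth of vehicle-treated control cultures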; details: S. cerevisiae rad52 mutant growth inhibition, hits give high values
Summary of the method: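 Yeast strain carrying a DNA damage repair alteration was exposed to test compounds. Growth inhibition was measured relative to vehicle-treated controls.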

[2] = NCI Yeast Anticancer Drug Screen. Data for the wt1 strain (AID 149);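 note: 0% = growth of vehicle-treated wt1 cultures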; details: S. cerevisiae wt1 strain (SPY 50644) growth inhibition, hits give high values
Summary of the method: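 wt1 strain grown with compound or vehicle; inhibition taken from the growth difference.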

[3] = NCI Yeast Anticancer Drug Screen. Data for the rad50EPP+ strain (AID 151);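 note: 0% = growth of vehicle-treated control cultures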; details: S. cerevisiae rad50 mutant strain, hits give high values
Summary of the method: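 Yeast strain carrying rad50 alteration (rad50EPP+) exposed to compounds; growth inhibition measured relative to vehicle-treated controls.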

[4] = NCI Yeast Anticancer Drug Screen. Data for the mgt1 strain (AID 153); details: S. cerevisiae mgt1 mutant growth inhibition, hits give high values
Summary of the method: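 Yeast mgt1 strain (DNA repair/cell-cycle alteration panel) exposed to compounds; growth inhibition measured relative to vehicle-treated controls.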

[5] = NCI Yeast Anticancer Drug Screen. Data for the rad50 strain (AID 155);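 note: 0% = growth of vehicle-only cultures of the same strain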; details: S. cerevisiae rad50 strain growth inhibition, hits give high values
Summary of the method: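 DNA repair mutant yeast, compound exposure, growth read-out; inhibition is taken relative to vehicle.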

[6] = NCI Yeast Anticancer Drug Screen. Data for the mec2-1 strain (AID 157); details: S. cerevisiae mec2-1 strain, hits give high values
Summary of the method: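 mec2-1 yeast strain, carrying an alteration in DNA damage repair or cell cycle control, was exposed to compounds; growth inhibition was measured relative to vehicle-treated controls.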

[7] = NCI Yeast Anticancer Drug Screen. Data for the rad14 strain (AID 159);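 note: 0% = growth of vehicle-treated control cultures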; details: S. cerevisiae rad14 strain growth inhibition, hits give high values
Summary of the method: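 DNA repair-defective yeast, compound-exposed; % growth inhibition derived by comparison with vehicle-treated controls.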

[8] = NCI Yeast Anticancer Drug Screen. Data for the CLN2oe strain (AID 163);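 note: 0% = growth of vehicle-only control cultures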; details: S. cerevisiae CLN2oe strain, hits give high values
Summary of the method: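 Yeast cells carrying a defined cell-cycle control alteration were exposed to test compounds. Growth inhibition was scored against vehicle-treated control cultures.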

[9] = NCI Yeast Anticancer Drug Screen. Data for the cln2 rad14 strain (AID 165);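 note: 0% = growth equal to vehicle treated cultures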; details: S. cerevisiae cln2 rad14 strain, hits give high values
Summary of the method: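 Yeast carrying cln2 and rad14 alterations (cell cycle control and DNA damage repair) were exposed to compounds. Growth inhibition was measured against vehicle-treated controls.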

[10] = NCI Yeast Anticancer Drug Screen. Data for the bub3 strain (AID 167); details: S. cerevisiae bub3 mutant strain, hits give high values
Summary of the method: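 In this screen, a yeast mutant lacking normal mitotic checkpoint function is challenged with compound. Relative growth versus vehicle gives the inhibition value.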

[11] = NCI Yeast Anticancer Drug Screen. Data for the wt2 strain (AID 169);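 note: 0% = growth of vehicle-treated yeast cultures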; details: S. cerevisiae wt2 strain growth inhibition, hits give high values
Summary of the method: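 Yeast cells were exposed to test compounds, and growth inhibition was measured relative to vehicle-treated controls.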

[12] = NCI Yeast Anticancer Drug Screen. Data for the mlh1 strain (AID 171);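 note: 0% = growth of vehicle-treated control cultures of the same strain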; details: S. cerevisiae mlh1 strain growth inhibition, hits give high values
Summary of the method: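 Yeast carrying a defined genetic alteration in DNA damage repair or cell cycle control were exposed to test compounds. Growth inhibition was measured relative to vehicle-treated controls.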

[13] = NCI Yeast Anticancer Drug Screen. Data for the sgs1 strain (AID 173);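 note: 0% = growth of vehicle-only control cultures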; details: S. cerevisiae sgs1 mutant, hits give high values
Summary of the method: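 Yeast mutant strains carrying defined defects in DNA damage repair or cell cycle control were exposed to test compounds. Growth inhibition was scored against vehicle-treated controls.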

[14] = NCI Yeast Anticancer Drug Screen. Data for the mlh1 rad18 strain (AID 175); details: S. cerevisiae mlh1 rad18 strain growth inhibition, hits give high values
Summary of the method: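 Growth inhibition of the yeast strain was measured after compound exposure and expressed relative to vehicle-treated controls. The strain carries defined defects in DNA damage repair.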

[15] = NCI Yeast Anticancer Drug Screen. Data for the rad18 strain (AID 177); details: S. cerevisiae rad18 mutant growth inhibition, hits give high values
Summary of the method: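 Yeast carrying a defined DNA damage repair alteration were exposed to compounds. Growth inhibition was expressed relative to vehicle-treated controls.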

[16] = at 5.0 µM (retest, dose inferred, filed as 0.5)
[17] = at 50.0 µM (retest, dose inferred, filed as 5.0)

Measured: growth inhibition

CN(C)CCNc1ccc2ncnc3c2c1C(=O)c1ccccc1-3
inactive: [2]; at 1.2 µM 7% | [2]; at 3.7 µM 8% | [2]; at 11.0 µM 15% | [2]; at 33.0 µM 28% | [2]; at 100.0 µM 34% | [4]; at 1.2 µM 2% | [4]; at 3.7 µM 6% | [4]; at 11.0 µM 22% | [4]; at 33.0 µM 25% | [4]; at 100.0 µM 38% | [6]; at 1.2 µM 22% | [6]; at 3.7 µM 21% | [6]; [16] 15% | [6]; at 11.0 µM 32% | [6]; at 33.0 µM 45% | [6]; [17] 48% | [6]; at 50.0 µM 68.6% | [6]; at 100.0 µM 53% | [7]; at 1.2 µM 16% | [7]; at 3.7 µM 15% | [7]; at 11.0 µM 20% | [7]; at 33.0 µM 37% | [7]; at 100.0 µM 44% | [8]; at 1.2 µM 5% | [8]; at 3.7 µM 8% | [8]; at 11.0 µM 26% | [8]; at 33.0 µM 59% | [9]; [16] 2% | [9]; [17] 51% | [9]; at 50.0 µM 66.9% | [10]; at 1.2 µM -8% | [10]; at 3.7 µM -2% | [10]; [16] 33% | [10]; at 11.0 µM 11% | [10]; at 33.0 µM 21% | [10]; [17] 31% | [10]; at 100.0 µM 36% | [11]; at 1.2 µM 8% | [11]; at 3.7 µM 10% | [11]; at 11.0 µM 20% | [11]; at 33.0 µM 49% | [11]; at 100.0 µM 56% | [12]; at 1.2 µM 10% | [12]; at 3.7 µM 14% | [12]; at 11.0 µM 28% | [12]; at 33.0 µM 41% | [12]; at 100.0 µM 46% | [13]; at 1.2 µM 9% | [13]; at 3.7 µM 8% | [13]; at 11.0 µM 24% | [13]; at 33.0 µM 54% | [13]; at 100.0 µM 61% | [14]; [16] -13% | [14]; at 50.0 µM 65.5% | [15]; at 1.2 µM 11% | [15]; at 3.7 µM 12% | [15]; at 11.0 µM 25% | [15]; at 33.0 µM 61%
active: [1]; at 1.2 µM 95% | [1]; at 3.7 µM 94% | [1]; at 11.0 µM 96% | [1]; at 33.0 µM 97% | [1]; at 100.0 µM 96% | [3]; at 1.2 µM 90% | [3]; at 3.7 µM 90% | [3]; at 11.0 µM 93% | [3]; at 33.0 µM 95% | [3]; at 100.0 µM 95% | [5]; at 1.2 µM 94% | [5]; at 3.7 µM 95% | [5]; [16] 84% | [5]; at 11.0 µM 96% | [5]; at 33.0 µM 96% | [5]; [17] 97% | [5]; at 50.0 µM 76% | [5]; at 100.0 µM 96% | [8]; at 100.0 µM 74% | [10]; at 50.0 µM 74.2% | [14]; [17] 81% | [15]; at 100.0 µM 75%

From PubChem BioAssay (NCI)
